# HP1b binding inh – HTS for Inhibitors of HP1-beta Chromodomain Interactions with Methylated Histone Tails | actives 0.56% (n = 390,000) | Chromobox protein homolog 1 (Homo sapiens), P83916 | Potency, µM (series often up to 114 µM), inactives show top-dose activity change, negative = inhibition, hits mostly inhibitors | AlphaScreen HP1-beta / biotin-H3K9me3 peptide binding; further: nearly all actives have a fitted effect of over 70% in size
# Target sequence (P83916 whole entry, looked up): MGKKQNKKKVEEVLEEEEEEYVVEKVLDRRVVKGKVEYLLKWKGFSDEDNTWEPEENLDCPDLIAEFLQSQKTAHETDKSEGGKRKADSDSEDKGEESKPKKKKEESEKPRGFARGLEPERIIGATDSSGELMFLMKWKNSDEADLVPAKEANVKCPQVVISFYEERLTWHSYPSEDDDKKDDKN
#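 Compound inhibition of the preformed complex between 50 nM HP1-beta and 50 nM biotinylated H3K9me3 peptide was read by AlphaScreen. Buffer was PBS pH 7.4 with 0.01% Tween-20. Incubations ran 30 min at room temperature, with 10 ug/mL donor/acceptor beads.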
# JMJD2A Tudor – qHTS Assay for Inhibitors of JMJD2A-Tudor Domain; AlphaScreen JMJD2A-Tudor / H3K4me3 peptide binding; Potency, µM (doses to about 114 µM), for inactives: at the top dose activity change, negative = inhibition, hits mostly inhibitors; actives 4.4% (n = 390,000); further: on the % scale 0 is the no-effect control and ±100 the full control effect; nearly all actives have a fitted effect of over 50% in size
# BAZ2B block – qHTS Assay for Inhibitors of BAZ2B; Bromodomain adjacent to zinc finger domain protein 2B (Homo sapiens), Q9UIF8; AlphaScreen BAZ2B-H3K14Ac peptide displacement; Potency, µM (titrated, usually from 114 µM), for the others: at the top dose activity change, negative = inhibition, most hits filed as inhibitors; actives 4.4% (n = 360,000); AID 504333, 2011; further: on the % scale 0 is the no-effect control and ±100 the full control effect; nearly all actives have a fitted effect of over 60% in size
#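 AlphaScreen displacement of biotin-H3(5-23)K14Ac peptide (50 nM final) from BAZ2B (50 nM final) in PBS pH 7.4, 0.01% Tween-20; complex preformed 30 min RT, then compounds (top 110 uM) 30 min RT, beads 20 min dark.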
# L3MBTL1 inh – qHTS Assay for the Inhibitors of L3MBTL1 | Lethal(3)malignant brain tumor-like protein 1 (Homo sapiens), Q9Y468 | actives 0.66% (n = 230,000) | AlphaScreen L3MBTL1–H3K9me1 peptide binding | Potency, µM (top dose mostly 57.1 µM), without a hit: at the top dose activity, negative = inhibition, actives largely listed as inhibitors; further: on the % scale 0 is the no-effect control and ±100 the full control effect; nearly all actives have a fitted effect of over 60% in size
#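 AlphaScreen assay: L3MBTL1 (50 nM final) was preincubated 30 min at room temperature with biotinylated H3(1-15)K9me1 peptide (75 nM final), then 30 min with library compounds; streptavidin donor and nickel chelate acceptor beads (10 ug/mL final) added, 30 min dark.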
# G9a inh – qHTS Assay for Inhibitors of Histone Lysine Methyltransferase G9a | G9a H3K9 monomethylation, AlphaScreen, 2 h | Potency, µM (doses to about 102 µM), for inactives: at the top dose activity, negative = inhibition, most hits filed as inhibitors | actives 8.8% (n = 350,000); further: on the % scale 0 is the no-effect control and ±100 the full control effect; nearly all actives have a fitted effect of over 75% in size
# Target sequence (Q96KQ7 913-1193 limits assumed): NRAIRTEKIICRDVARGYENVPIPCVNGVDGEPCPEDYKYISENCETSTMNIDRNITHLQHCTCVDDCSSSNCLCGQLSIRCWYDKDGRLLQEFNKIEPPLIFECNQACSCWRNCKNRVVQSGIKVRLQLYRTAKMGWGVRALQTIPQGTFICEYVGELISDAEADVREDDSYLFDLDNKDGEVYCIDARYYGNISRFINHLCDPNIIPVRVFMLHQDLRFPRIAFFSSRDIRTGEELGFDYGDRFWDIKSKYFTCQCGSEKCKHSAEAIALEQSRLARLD
#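 Step 1: enzyme (final 20 nM) with compound, 15 min RT. Step 2: substrate peptide 500 nM and SAM 20 uM, 2 h RT. Step 3: anti-H3K9me1 antibody and AlphaScreen beads, 10 min, then plate read.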
# Numbers without * were called inactive; ? = inconclusive; / = not tested or not shown; [ ] = remark or other dose. In the library only some 11% were active in any assay of this set; here they are far more common. The call rests on the fitted dose curve; in most records, active means well fitted inhibition curve with a large enough effect; inconclusive means small, poorly fitted or top-dose-only effect; inactive means no such curve, though single readings can be large or run the other way. Potency means the concentration at half of the fitted maximal effect.
SMILES,HP1b binding inh,JMJD2A Tudor,BAZ2B block,L3MBTL1 inh,G9a inh
CCC(=O)Nc1ccc(C(=O)NNC(=O)C2CCCCC2)cc1,49%,-8%,-2%,/,45µM*
COc1ccc(-c2nc(C#N)c(N3CCCCC3)o2)cc1,56µM*,?,28µM*,/,-7%[2.33 µM]
O=C(Cc1csc(-c2ccccc2)n1)NCc1ccccc1F,/,/,7%,2%,13%[59 µM]
COc1ccc(N2CCN(C(=O)CSc3nc(-c4ccccc4)no3)CC2)cc1,17%,-13%,-13%,/,-18%[59 µM]
COc1ccccc1NC(=O)N1CCN(CCc2ccccc2)CC1,17%,-22%,-14%,/,/
CCOC(=O)CCNC(=O)CCNC(=O)C(c1ccccc1)c1ccccc1,9%,-1%,-2%,-7%,-1%
O=C(Nc1nnc2n1CCS2)c1ccco1,20%[57 µM],1.6µM*,13µM*,/,1.8µM*
Cc1ccc(NP(=O)(c2ccc(N(C)C)cc2NC(=O)c2cccs2)N2CCOCC2)cc1 (centres undefined),21%,-9%,0%,4%,?
CCOC(=O)N1CCN(CC(O)COc2ccc(OC)cc2C(C)(C)C)CC1 (centres undefined),24%,-23%,?,-3%,-2%[59 µM]
CC(C)CNC(=O)CSc1nnc2ccccn12,45%,-3%,-7%,/,45µM*
C=CCc1ccccc1OCCCCN1CCCC1,?,10µM*,50µM*,/,?
Cc1ccc(CN2CCNC(=O)C2CC(=O)N(C)C2CCCCC2)cc1 (centres undefined),28%[57 µM],4%,-12%,/,45µM*
C#CCOCCOCCOCCNc1nc(N2CCN(C(=O)[C@H]([C@@H](C)CC)n3cc(CCCN=C(N)N)nn3)CC2)nc(N2CCN(C(=O)[C@H](CCCCN)n3cc(CC(C)O)nn3)CC2)n1 (some centres undefined),44%,-11%,1%,-4%,-3%[2.33 µM]
CC(=O)Nc1ccc(S(=O)(=O)NCc2ccc(C)n2C)cc1,13%,-6%,?,/,40µM*
Cc1ccc(C)c(NC(=O)C2CCN(S(=O)(=O)c3c(C)noc3/C=C/c3cccs3)CC2)c1,23%,-6%,/,/,?
Oc1ccc2ccccc2c1CN1CCCC1,8%,2%,-20%,-7%,6.3µM*
CCC(C)c1ccccc1NC(=O)CN(C)CCOc1ccc(Cl)cc1 (centres undefined),106%,44%,20%,/,4%
CC(=O)c1cnc(-c2ccccn2)s1,-18%,-10%,-11%,17%,32µM*
COc1cccc(NS(=O)(=O)c2ccc3[nH]cc(C(=O)N(C)C4CCCCC4)c(=O)c3c2)c1,-2%,-25%,-9%,/,?
CCOC(=O)N[C@H](Cc1c[nH]c2ccccc12)C(=O)Nc1cccc(Cl)c1,37%,-32%,-16%,/,5%[59 µM]
Cc1ccc2[nH]cc(C(=O)CN3CCN(C)CC3)c2c1,2%,-9%,6%,9%,/
CC(=O)Nc1ccc(C=NNc2ccc(S(=O)(=O)Nc3ccccc3C(=O)O)cc2[N+](=O)[O-])cc1,?,50µM*,/,?,/
c1ccc(C2=Nn3c(nnc3-c3ccccn3)SC2)cc1,68%,-31%[57.1 µM],28µM*,?,?
O=C1/C(=C/c2ccccc2F)SC(=S)N1CC(=O)N1CCCCC1c1cccnc1 (centres undefined),43%,19%,?,/,5µM*
Cc1ccc(-n2c(C3CC3c3ccc(Cl)cc3)n[nH]c2=S)cc1 (centres undefined),17%,-27%,-28%,/,2µM*
COc1cccc(NC(=O)Cn2cnc3c(nc4n3CCCCC4)c2=O)c1,9%,-13%,5%,/,7%[59 µM]

# Screens (PubChem BioAssay)
